Laboratory results: PubChem BioAssay (NCATS)
Several values for one entry are separate records, joined by “and”; a condition that tells them apart may be missing. Equal entries are not always repeated. Results filed as inconclusive are left out. Values without a mark were called inactive. Activity calls are given as the source filed them. The call rests on the fitted dose curve; in most records, active means well fitted cell-killing curve with a large enough effect; inconclusive means small, poorly fitted or top-dose-only effect, or effect the other way; inactive means no such curve, though single readings can be large or run the other way.
Potency means the concentration at half of the fitted maximal effect.

Assay: Viability qHTS for spleen associated tyrosine kinase inhibitor (SYKi) drug resistant MV4-11 cells (AID 1963824); further: nearly all actives have a fitted effect of over 35% in size
Conditions: SYKi-resistant MV4-11 viability, CellTiter-Glo, 72 h; series mostly up to 45 µM; viability, % of control: at the top concentration
How it was run: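 CellTiter-Glo luminescence, read 10 min after reagent addition, reports viability after a 72 hr compound exposure. Cells are an MV4-11 line made resistant to SYK inhibition, seeded at 500 per well onto compound-containing plates.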
For `CCOC(=O)CCNc1cc(N2CCc3ccccc3CC2)nc(-c2ccccn2)n1`, the Potency was 5.25 µM (active). With `COc1cc2c(cc1OC)C(=O)CC2` the “viability, % of control” value was 69.3%. In the case of `C[C@@H](Oc1cc(C(=O)Nc2ccc(C(=O)N3CCN(C)CC3)cc2)nnc1N)c1c(Cl)ccc(F)c1Cl`, the Potency is reported as 2.63 µM (active). For `O=C(NCCc1c[nH]c2ccccc12)c1cccnc1`, the “viability, % of control” value was 67.5%. For `CCCOc1ccn2c(C(C)=O)cc(-c3ccccc3S(C)(=O)=O)c2c1`, the Potency was 14.8 µM (active). With `Cc1c(C)c2c(c(C)c1OC(=O)CCC(=O)OCCO)CC[C@@](C)(CCC[C@H](C)CCC[C@H](C)CCCC(C)C)O2` the “viability, % of control” value was 3.58%. With `CC(=O)CC(c1ccc([N+](=O)[O-])cc1)c1c(O)c2ccccc2oc1=O` (stereo unspecified) the “viability, % of control” value was 85.9%. With `CC(/C=C/C(=O)NO)=C\[C@@H](C)C(=O)c1ccc(N(C)C)cc1` the Potency was 259 nM (active) and 332 nM (active). With `NC(=O)c1ncn([C@@H]2O[C@H](CO)[C@@H](O)[C@H]2O)c1O` the Potency was “inactive”. With `CCCCOC(=O)CC(CC(=O)OCCCC)(OC(C)=O)C(=O)OCCCC` the “viability, % of control” value was 84.9%. With `Cc1[nH]c(/C=C2\C(=O)Nc3ccc(S(=O)(=O)N(C)c4cccc(Cl)c4)cc32)c(C)c1C(=O)N1CCN(C)CC1` the Potency was 1.46 µM (active) and 2.09 µM (active). With `Nc1c2ccccc2nc2ccccc12` the Potency was 3.76 µM (active). With `Cc1cc(I)ccc1Nc1c(C(=O)NOCC2CC2)cc(F)c(F)c1F` the Potency was 2.59 µM (active). In the case of `CN(C)CCOc1ccc(-c2nc(-c3ccc4c(c3)CC/C4=N\O)c(-c3ccncc3)[nH]2)cc1`, the Potency is reported as 5.9 µM (active). With `CC(C)(C)CC(C)(C)c1ccc(O)c(-n2nc3ccccc3n2)c1` the “viability, % of control” value was 84.6%. In the case of `C[C@H]1[C@H](C)CC[C@]2(C(=O)O)CC[C@]3(C)C(=CC[C@@H]4[C@@]5(C)CC[C@H](O)C(C)(C)[C@@H]5CC[C@]43C)[C@H]12`, the Potency is reported as 20.9 µM (active). For `O=C(/C=C/c1ccc(/C=C/C(=O)Nc2ccc(C3=NCCN3)cc2)cc1)Nc1ccc(C2=NCCN2)cc1`, the viability, % of control was 91.6% [at 4.97 µM]. For `CC(C)Cc1ccc([C@@H](C)C(=O)NS(C)(=O)=O)cc1`, the “viability, % of control” value was 115%. In the case of `Cn1cc(-c2cc(Oc3cc(F)c(NC(=O)C4(C(=O)Nc5ccccc5)CC4)cc3F)ccn2)cn1`, the Potency is reported as 0.461 µM (active). In the case of `CCN(c1cc(C#CCN2CCOCC2)cc(C(=O)NCc2c(C)cc(C)[nH]c2=O)c1C)C1CCC(N(C)CCOC)CC1` (stereo unspecified), the Potency is reported as “inactive”. With `C=CC(=O)Nc1cccc(Oc2nc(Nc3ccc(N4CCN(C)CC4)cc3)nc3ccsc23)c1` the Potency was 3.32 µM (active). With `CNCCn1c(=O)c2cc(OC)c(OC)cc2c2cnc3cc4c(cc3c21)OCO4` the Potency was 0.0121 µM (active). With `COc1cc([C@@H]2c3cc4c(cc3[C@@H](O[C@@H]3O[C@@H]5CO[C@@H](c6cccs6)O[C@H]5[C@H](O)[C@H]3O)[C@H]3COC(=O)[C@H]23)OCO4)cc(OC)c1O` the Potency was 0.0742 µM (active). For `Cc1c(NC(=O)c2cc(C(N)=O)nc3cc(F)ccc23)c(C(F)(F)F)nn1Cc1ccc(C(C)(C)C)cc1`, the Potency was 16.6 µM (active). In the case of `C[C@]12CCC(=O)C=C1CC[C@@H]1[C@@H]2[C@@H](O)C[C@@]2(C)[C@H]1CC[C@]2(O)C(=O)COC(=O)CCC(=O)O`, the “viability, % of control” value is reported as 103%. With `Cc1cnc(NC(=O)c2cc(Oc3cnc(C(=O)N(C)C)nc3)c3cc(C)oc3c2)cn1` the “viability, % of control” value was 101%. For `CN1CCN(C(=O)c2ccc(-c3ccc4c(C=O)c(O)ccc4c3)s2)CC1`, the Potency was 14.8 µM (active). In the case of `C=C1C[C@@]2(O)O[C@@]3(C[C@H]2C(C)C)[C@@H](C)CC[C@@H]13`, the “viability, % of control” value is reported as 83.2%. In the case of `CC(C)(C)C1CCC(CC2=C(O)c3ccccc3C(=O)C2=O)CC1` (stereo unspecified), the “viability, % of control” value is reported as 81.2%. In the case of `CN1C(CCl)Nc2cc(Cl)c(S(N)(=O)=O)cc2S1(=O)=O` (stereo unspecified), the “viability, % of control” value is reported as 80.8%. With `CCCCOC(=O)NS(=O)(=O)c1sc(CC(C)C)cc1-c1ccc(Cn2ccnc2)cc1` the Potency was 14.8 µM (active). In the case of `OCC(CO)N[C@H]1C[C@](O)(CO)[C@@H](O)[C@H](O)[C@H]1O`, the “viability, % of control” value is reported as 90.9%. For `Cc1c(F)ccc(C(=O)Nc2cc([N+](=O)[O-])ccc2N2CCN(C)CC2)c1Cl`, the Potency was 2.91 µM (active). With `O=C(NCCCNC(=O)c1ccc[nH]c1=O)c1cc(-c2ccccc2)on1` the Potency was 4.68 µM (active). With `COc1c(Nc2ncc(Cl)c(N[C@H]3[C@H](C(N)=O)[C@@H]4C=C[C@@H]3C4)n2)ccc2c1CCC(N1CCOCC1)CC2` (stereo partly specified) the Potency was 0.366 µM (active). In the case of `O=C(NCc1cccc(O)c1)Nc1nc(-c2ccncc2)cs1`, the Potency is reported as 16.4 µM (active).
